According to PubChem BioAssay (NCATS):
Inconclusive results are not listed. The source made the active and inactive calls. Calls follow the shape of the dose curve; as a rule, active = well fitted cell-killing curve with a large enough effect; inconclusive = small, poorly fitted or top-dose-only effect, or effect the other way; inactive = flat fitted curve, though single readings scatter. Where a SMILES comes first, the peptide text is derived from it. [ ]: non-standard residue; d: D form. ξ: configuration not given here. ξLac(3-iPr) = CC(C)CC(O)C(=O)O; NMeV = CN[CH](C(=O)O)C(C)C; βAla = NCCC(=O)O

Tests used:
Experiment in all cases: Primary qHTS to identify gynecologic anti-cancer compounds using libraries of approved drugs and bioactive compounds (AID 1345084); also: nearly all actives have a fitted effect of over 55% in size
C33A = conditions: Gynecologic cancer cell panel viability, ATPlite luminescence, 48 h; series mostly up to 57.5 µM
Procedure, shortened: (§1)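 ATP-based viability (ATPlite), 1,000 cells/well, 16 h pre-incubation, 48 h compound at 37 C, 5% CO2, 15 min RT before read.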

CAOV3 = conditions: Gynecologic cancer cell panel viability, ATPlite luminescence, 48 h; series mostly up to 57.5 µM
Procedure, shortened: as §1

CASKI = conditions: Gynecologic cancer cell panel viability, ATPlite luminescence, 48 h; series mostly up to 57.5 µM
Procedure, shortened: as §1

Es-2 = conditions: Gynecologic cancer cell panel viability, ATPlite luminescence, 48 h; series mostly up to 57.5 µM
Procedure, shortened: as §1

HeLa = conditions: Gynecologic cancer cell panel viability, ATPlite luminescence, 48 h; series mostly up to 57.5 µM
Procedure, shortened: as §1

Hek293T = conditions: Gynecologic cancer cell panel viability, ATPlite luminescence, 48 h, control line for the selectivity index; series mostly up to 57.5 µM
Procedure, shortened: as §1

JEG-3 = conditions: Gynecologic cancer cell panel viability, ATPlite luminescence, 48 h; series mostly up to 57.5 µM
Procedure, shortened: as §1

OV90 = conditions: Gynecologic cancer cell panel viability, ATPlite luminescence, 48 h; series mostly up to 57.5 µM
Procedure, shortened: as §1

PA-1 = conditions: Gynecologic cancer cell panel viability, ATPlite luminescence, 48 h; series mostly up to 57.5 µM
Procedure, shortened: as §1

SKOV3 = conditions: Gynecologic cancer cell panel viability, ATPlite luminescence, 48 h; series mostly up to 57.5 µM
Procedure, shortened: as §1

Tov-21-G = conditions: Gynecologic cancer cell panel viability, ATPlite luminescence, 48 h; series mostly up to 57.5 µM
Procedure, shortened: as §1

Tov112D = conditions: Gynecologic cancer cell panel viability, ATPlite luminescence, 48 h; series mostly up to 57.5 µM
Procedure, shortened: as §1

Measured: Potency

C=CC(C)(C)c1[nH]c2cc3c(cc2c1CC1NC(=O)C2CCCN2C1=O)C=CC(C)(C)O3 (stereo not given)
inactive: all assays above

O=C1NC(Cc2ccccc2)C(=O)N2CCCC12 (stereo not given)
inactive: all assays above

CC1=C(C(=O)O)/C(=C\CO[C@@H]2O[C@H](CO)[C@@H](O)[C@H](O)[C@H]2O)C(OC(=O)/C=C/c2ccc(O)cc2)C1 (stereo not given in full)
inactive: all assays above

C=C[C@H]1[C@H](O[C@@H]2O[C@H](CO)[C@@H](O)[C@H](O)[C@H]2O)OC=C(C(=O)OC)[C@H]1CCOC(=O)c1cc(O)c(O)c(O)c1
inactive: all assays above

C=C(C)C1CCC(C)C12CC(O)C1(C)OC1C2OC(=O)C(N)CCC(=O)O (stereo not given)
inactive: all assays above

CC(C)C(NC(=O)c1ccc2ccccc2n1)C(=O)NC(CC(=O)O)C(=O)COc1c(F)cccc1F (stereo not given)
inactive: all assays above

CC1(C(=O)O)CCCC2(C)C3=CCC4CC3(CCC12)CC4CO (stereo not given)
inactive: all assays above

O=C(O)c1cn(C2CC2)c2cc(N3C[C@@H]4C[C@H]3CN4)c(F)cc2c1=O
inactive: all assays above

O=C(Nc1ccc(-c2ccncc2)cc1)N[C@H](CO)c1ccccc1
inactive: all assays above

CC(C)(C)C(=O)CN1C(=O)[C@H](NC(=O)Nc2cccc(C(=O)O)c2)CN(C2CCCCC2)c2ccccc21
inactive: all assays above

CC(C)CC1OC(=O)C2CCCN2C(=O)CCNC(=O)C(Cc2ccccc2)NC(=O)C(C(C)C)N(C)C(=O)C(C(C)C)N(C)C1=O (stereo not given) (cyclo([ξLac(3-iPr)][NMeV][NMeV]F[βAla]P); configuration not given here)
inactive: all assays above

COC(=O)CCc1cc2ccoc2c(OC)c1O[C@@H]1O[C@H](CO)[C@@H](O)[C@H](O)[C@H]1O
inactive: all assays above

O=C(/C=C\c1ccc(O)cc1)N[C@@H](Cc1ccc(O)cc1)C(=O)O
inactive: all assays above

O=C(O)c1cccc(S(=O)(=O)N2CCc3ccccc3C2)c1
inactive: all assays above

CC(NC(=O)C(O)C(C)C)C(=O)NC1C(=O)N(C)CCc2ccccc21 (stereo not given)
inactive: all assays above
